Here are results for 23 molecules from PubChem BioAssay (NCATS).

The structures appear in SMILES notation. Inconclusive results are not listed. The source made the active and inactive calls. Calls follow the shape of the dose curve; as a rule, active = well fitted cell-killing curve with a large enough effect; inconclusive = small, poorly fitted or top-dose-only effect, or effect the other way; inactive = no such curve, though single readings can be large or run the other way.
Potency is read from the fitted curve at half-maximal effect.

One assay is described as follows: Quantitative High-Throughput drug screen in 47 multiple myeloma cell lines against the NCATS MIPE library collection: VP6_DJ cell viability assay (AID 1919867). Also: nearly all actives have a fitted effect of over 40% in size. Particulars: ATP luminescence, 48 h; series mostly up to 45.8 µM. The procedure, abridged:
(§1)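 ATP-based CellTiter-Glo luminescence after 48 h drug exposure (37 °C, 5% CO2) of 500 myeloma cells per well. DMSO-only wells set 100% viability, media-only wells 0%; MIPE 4.0 library added by pin tool.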
For `CCn1c(-c2nonc2N)nc2c(C#CC(C)(C)O)ncc(OC[C@H]3CCCNC3)c21`, the Potency was 14800 nM (active).

Turning to `N[C@@H]1CONC1=O`, the Potency was 20900 nM (active).

For `CCc1cc(Nc2nccc(-c3c(-c4ccc(OC)c(C(=O)Nc5c(F)cccc5F)c4)nc4ccccn34)n2)c(OC)cc1N1CCC(N2CCN(S(C)(=O)=O)CC2)CC1`, the Potency was 2640 nM (active).

On to `CCOc1ccc(Cc2cc([C@@H]3O[C@H](CO)[C@@H](O)[C@H](O)[C@@H]3O)ccc2Cl)cc1`, for which the Potency was 16600 nM (active).

On to `Cc1cccc(-c2[nH]c(C(C)(C)C)nc2-c2ccc3nccnc3c2)n1`, for which the Potency was 2960 nM (active).

Take `CN(C(=O)c1ccc(F)cc1C(F)(F)F)C1CCN(c2nnc(-c3ccnn3C)c3ccccc23)CC1`: the Potency is 16600 nM (active).

On to `CN(C)c1ccc(Nc2nc(N)n(C(=O)c3c(F)cccc3F)n2)cc1`, for which the Potency is 16600 nM (active).

As for `CNC[C@H](O)c1cccc(O)c1`, the Potency was 1320 nM (active).

As for `C[C@H](NC(=O)Cc1cc(F)cc(F)c1)C(=O)N[C@@H]1C(=O)N(C)c2ccccc2-c2ccccc21`, the Potency result is “inactive”.

In the case of `CC1(C)CNc2cc(NC(=O)c3cccnc3NCc3ccncc3)ccc21`, the Potency was 1660 nM (active).

In the case of `CCN(CC)CCCC(C)Nc1nc(C)cc(Nc2ccc3nc(C)cc(N)c3c2)n1` (centres undefined), the Potency was 3720 nM (active).

On to `Cc1ccnc(NS(=O)(=O)c2ccc(NC(=O)Nc3ccc(S(=O)(=O)Nc4nccc(C)n4)cc3)cc2)n1`, for which the Potency was 2640 nM (active).

For the molecule `COCC(=O)NCC=Cc1ccc2ncnc(Nc3ccc(Oc4ccc(C)nc4)c(C)c3)c2c1`, the Potency was 18700 nM (active).

Consider `Cc1cn[nH]c1`, for which the Potency was 93.5 nM (active).

`O=C1CCc2cc(OCCCCc3nnnn3C3CCCCC3)ccc2N1`: the Potency entry is “inactive”.

Turning to `CCOc1cc(N2CCC(O)CC2)ccc1Nc1ncc2c(n1)N(C)c1ccccc1C(=O)N2C`, the Potency is 2090 nM (active).

As to `Cc1cc(Nc2nc(N[C@@H](C)c3ncc(F)cn3)ncc2Cl)n[nH]1`, the Potency is 6620 nM (active).

Consider `Cn1cnc2c(F)c(Nc3ccc(Br)cc3Cl)c(C(=O)NOCCO)cc21`, for which the Potency is 296 nM (active).

On to `COc1ccc([C@@H]2CC(=O)c3c(O)cc(O[C@@H]4O[C@H](CO[C@@H]5O[C@@H](C)[C@H](O)[C@@H](O)[C@@H]5O)[C@@H](O)[C@H](O)[C@@H]4O)cc3O2)cc1O`, for which the Potency result is “inactive”.

A further assay is described as follows: Quantitative High-Throughput drug screen in 47 multiple myeloma cell lines against the NCATS MIPE library collection: UTMC2_PLB cell viability assay (AID 1919868). Also: nearly all actives have a fitted effect of over 55% in size. Particulars: CellTiter-Glo ATP luminescence, 48 h; viability (% of DMSO control): at 45.8 µM (top of the series). The essentials: as §1
In general terms: In ATP-based viability assays light output follows the ATP content of the culture.
Turning to `CCn1c(-c2nonc2N)nc2c(C#CC(C)(C)O)ncc(OC[C@H]3CCCNC3)c21`, the Potency was 59 nM (active).

Regarding `c1ccc([C@H]2CN3CCSC3=N2)cc1`, the Potency entry is “inactive”.

Take `N[C@@H]1CONC1=O`: the Potency result was “inactive”.

`OCCn1cc(-c2cnc3nnn(Cc4ccc5ncccc5c4)c3n2)cn1`: the Potency entry is “inactive”.

In the case of `Cc1cccc(-c2[nH]c(C(C)(C)C)nc2-c2ccc3nccnc3c2)n1`, the Potency was 2640 nM (active).

Consider `CNC[C@H](O)c1cccc(O)c1`, for which the Potency is 2.1 nM (active).

For the molecule `CC(C)(C)NCC(O)c1ccc(O)c(CO)c1` (centres undefined), the Potency entry was “inactive”.

For `Cc1cc(Nc2nc(N[C@@H](C)c3ncc(F)cn3)ncc2Cl)n[nH]1`, the Potency was 6620 nM (active).

Take `Cn1cnc2c(F)c(Nc3ccc(Br)cc3Cl)c(C(=O)NOCCO)cc21`: the Potency entry is “inactive”.

`O=S(=O)(N=Cc1c(O)ccc2ccccc12)c1cccs1`: the Potency was 18700 nM (active).
